# In PubChem BioAssay AID1347076 (National Center for Advancing Translational Sciences (NCATS), 2019):
# Hit rate of the full screen: of about 400,000 compounds, about 13,000 (3.2%) were called active. About 18% were inconclusive and are not listed. The entries come from a sample that favours actives as a whole. Unmarked numbers belong to inactive results. Calls come from the whole dose curve; as a rule, active = well fitted cell-killing curve with a large enough effect; inconclusive = small, poorly fitted or top-dose-only effect, or effect the other way; inactive = flat fitted curve, though single readings scatter.
# Assay: qHTS assay for MDR1-selective chemotherapeutics: Primary screen using the drug-selected MDR subline cells KB-V1; note: nearly all actives have a fitted effect of over 60% in size
# Conditions: KB-V1 MDR cells viability, CellTiter-Glo, 72 h; series mostly up to 46.1 µM; activity change, negative = cytotoxicity: at the top concentration
# Source text: A prime difficulty in effectively treating cancer is the development of cellular resistance to multiple structurally unrelated anticancer drugs, a phenomenon known as multidrug resistance (MDR). […] Numerous strategies to overcome P-gp-mediated MDR have been explored, including the design of drugs that evade recognition and efflux, and development of inhibitors to block efflux and restore drug accumulation. […] An alternative approach is to exploit resistance by identifying drugs that target MDR cells over the non-resistant parental cells from which they were selected. […] The development of MDR1-selective agents represents a new strategy for resolving multidrug resistance, as it remains a long-standing clinical challenge for cancer chemotherapy.
# Our goal is to identify compounds that selectively kill P-gp-expressing MDR cells. We will identify MDR1-selective compounds by comparing toxicity of compounds in the screening library against parental, drug-naive (KB-3-1) adenocarcinoma cells as well as their drug-selected MDR sub-line (KB-V1). The differential toxicity of compounds against these two cell lines will be used to identify MDR1-selective compounds, whose cytotoxicity is potentiated, rather than diminished, by P-gp expression. This assay will be utilized to conduct a quantitative high-throughput screen (qHTS) in collaboration with the NIH Chemical Genomics Center to identify selective agents, and probe hits arising from the screen will be validated using secondary assays and characterized through a well-established follow-up research program. This screen was run against the entire NCGC library collection of about 400,000 compounds.
# NIH Molecular Libraries Probe Production Network [MLPCN]
# NIH Chemical Genomics Center [NCGC]
# PI: Michael Gottesman, National Cancer Institute, NIH
# Briefly, 5 microL of media containing either KB-V1 cells (columns 1-2, 4-48) are dispensed into Greiner white, treated solid-bottom 1536-well assay plates (media-only control is added to column 3). Compounds are then transferred via Kalypsys pin tool equipped with 1536-pin array (10 nL slotted pins, V&P Scientific, San Diego, CA). Following addition of compound, the plates are incubated at 37 degrees C for 72 hours. CellTiter-Glo (2.5 µL/well) is then added, and the plates are read in a ViewLux reader (Perkin-Elmer, clear luminescence filter, 1 second exposure, 1x binning) following a 10 minute incubation. All cells are dispensed in DMEM phenol-red free media containing 10% FBS.
# Library plates were screened starting from the lowest and proceeding to the highest concentration. Vehicle-only plates, with DMSO being pin-transferred to columns 5-48, will be inserted uniformly at the beginning and the end of each library in order to monitor and record any shifts in the background, which can be affected by reagent dispensers or loss in enzyme activity over time. Screening data will be corrected, normalized, and concentration-effect relationships will be derived by using publicly-available NCGC, NCATS curve fitting algorithms (http://ncgc.nih.gov/pub/openhts).
# % is set by controls: 0 for no effect and ±100 for the full control effect; potency is the fitted concentration of half-maximal effect.
SMILES,Potency,"activity change, negative = cytotoxicity [%]"
Cc1ccc2c(CN3CCN(S(=O)(=O)c4ccccc4C(F)(F)F)CC3)cc(=O)oc2c1,–,-4.4
COc1cccc(/C=C/C(=O)OCC(=O)N2CCN(c3ccccc3)CC2)c1,–,-12.1
Nc1ccccc1-c1nc2ccncc2[nH]1,–,-2.3
CN1CCN(c2ccncc2S(=O)(=O)N2CCCC2)CC1,–,2.89
CCc1nc2c(OCCOc3ccccc3)cccn2c1N(C)C(=O)c1cccs1,–,1.04
CCOc1ncccc1C(=O)Nc1ccc(S(=O)(=O)Nc2nc(C)cc(C)n2)cc1,20.6 µM (active),–
Cc1ccc(Cn2c(C)c3cnn(CC(=O)NCc4ccccc4)c(=O)c3c2C)cc1,–,-13.6
CC(=O)c1cccc(-c2cnc3c(NC=O)cc(-c4ccc(N5CCN(C)CC5)cc4)cn23)c1,–,1
COc1ccc2oc(-c3ccc(C)c(NC(=O)c4sc5ccccc5c4Cl)c3)nc2c1,–,11.6
O=C(Nc1ccc(F)cc1)Nc1nnc([C@H]2C[C@H](O)[C@@H](CO)O2)s1,–,3.14
O=C(Nc1nnc(CCc2ccccc2)s1)C1CCCO1 (stereo not drawn),–,21
O=S(=O)(NCc1ccco1)c1cnc(Cl)c(Cl)c1,–,27.2
Cc1ccc(NC(=O)c2cc3cc(C)ccc3n2C)cc1,–,0
Cc1c(CN2CCC(CO)(CCOc3ccccc3)CC2)[nH]c2ccc(Cl)cc12,5.8 µM (active),–
COc1ccc(S(=O)(=O)N2CCN(C(=S)NCC3CCCO3)CC2)cc1OC (stereo not drawn),–,-5.5
Cc1ccc2sc(N(Cc3cccnc3)C(=O)C3COc4ccccc4O3)nc2c1C (stereo not drawn),–,-11.2
CCOC(=O)c1ccc(NC(=O)C2CC(=O)N(c3ccc4c(c3)OCCO4)C2)cc1 (stereo not drawn),–,4.09
COC(=O)c1c(NC(=O)COC(=O)[C@@H](NS(=O)(=O)c2ccccc2)C(C)C)sc2c1CCC2,14.6 µM (active),–
COc1ccccc1CNC(=O)c1cc(-c2cc(F)ccc2OC)n[nH]1,–,2.4
COc1ccc(CCNC(=O)/C(C#N)=C2\N=C(NC(=O)c3cccs3)c3ccccc32)cc1,10.3 µM (active),–
Fc1ccc(-n2c(Cc3ccccc3)nnc2SCc2nc(-c3ccc(Cl)cc3)no2)cc1,14.6 µM (active),–
CC1(C(=O)NS(=O)(=O)c2cccc(F)c2)CCN1C(=O)Cc1cc(F)ccc1F (stereo not drawn),–,-1.01
COc1cc(/C=C2\Oc3ccc(C#Cc4ccc(O)cc4)cc3C2=O)cc(OC)c1,7.31 µM (active),–
OCCc1ccc(NCCc2ccco2)cc1,–,20.5

SMILES,Potency,"activity change, negative = cytotoxicity [%]"
CCOCCCNCc1cc(Br)ccc1OCC,–,-3.55
CC(C)NC(=O)C1CCC(Cn2c(=O)c3sccc3n(Cc3ccc(F)cc3)c2=O)CC1 (stereo not drawn),–,14.1
COc1ccccc1NC(=O)C(CC(=O)O)Cc1cc(C)cc(C)c1 (stereo not drawn),–,22.5
CC(=O)c1cccc(-c2cnc3c(NC=O)cc(-c4ccccc4Oc4ccccc4)cn23)c1,–,-17.7
COc1ccccc1-c1nnc2n1N=C(c1ccc(OC(F)F)c(OCC3CC3)c1)CS2,–,-13
O=C1CCCc2c1[nH]c1ccc(Br)cc21,0.517 µM (active),–
CN(NC(=O)c1ccccc1)c1nc2ccccc2nc1C(F)(F)F,4.61 µM (active),–
O=C(COc1cccnc1[N+](=O)[O-])Nc1ccc(Cl)cc1F,–,4.4
COc1ccc(NC(=O)c2ccc3nc(CCc4ccccc4)oc3c2)c(OC)c1,–,8.05
CCc1ccc(OCCCn2c(CCCNC(=O)C3CCCCC3)nc3ccccc32)cc1,–,-0.972
CNC(=S)N1N=C(c2ccccc2)CC1c1ccc(Br)cc1 (stereo not drawn),11.6 µM (active),–
Cc1ccc(-c2noc(CSc3nnc(-c4ccccc4)n3C)n2)cc1,–,-10.1
Brc1cccc[n+]1Cc1cccc(C[n+]2ccccc2Br)c1,–,1.12
CCN(Cc1cc2cc(C)ccc2[nH]c1=O)S(=O)(=O)c1ccccc1,3.66 µM (active),–
Cc1ccc(NC(=O)C2CCCN2C(=O)OCc2ccccc2)cc1C (stereo not drawn),–,-4.42
COc1ccc(/C=C2\SC(=S)N(CCC(=O)N3CCOCC3)C2=O)cc1OC,–,12.8
CCOC(=O)c1c(NC(=O)CSc2nnc(Cc3csc(N)n3)n2C)sc(C)c1C,–,4.84
Clc1ccccc1Nc1nc(NCc2cccs2)nc2ccsc12,–,-0.485
CCN(c1ccccc1)S(=O)(=O)c1ccc(C(=O)Nc2ccccc2OC)cc1,–,-9.91
O=C(CSc1ccc(-c2ccco2)nn1)NCc1ccc2c(c1)OCO2,–,-23.5
SCc1nc2ccc(Cl)cc2[nH]1,–,-8.15
Cc1ccccc1N1CCN(CC(=O)NCc2ccc(Cl)cc2)CC1,–,-0.77
Cc1ccc(Sc2ccc(NC(=O)c3ccc(F)cc3)cc2C#N)cc1,–,0
Cc1ccc(S(=O)(=O)N2C[C@@H](C)[C@]3(C2)[C@H](O)[C@H](OC(=O)NCc2ccccc2)C[C@H]2C(=O)N(c4ccccc4)C(=O)[C@H]23)cc1,–,29.5
